Assay results reported in PubChem BioAssay.
The source made the active and inactive calls.

Key:
[1] = tested on: PRMT1 (protein arginine N-methyltransferase 1); experiment: PRMT1 binders on small-molecule microarrays, primary screen, biochemical, small-molecule microarray, 635 nm fluorescence (AID 1088); conditions: small-molecule microarray binding, higher = more signal;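 note: binding of Prmt1 protein to compounds spotted on small-molecule microarray slides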
[2] = yeast growth modulation, basal conditions, primary screen, YJM789 clinical isolate, OD600, 24 h (AID 1089);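 note: growth of clinical yeast isolate S. cerevisiae YJM 789 seeded 1000 cells per well; test concentration not given here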; conditions: S. cerevisiae YJM789 growth, higher = more signal, called active from +8 up or from −8 down
[3] = fission yeast growth modulation, primary screen, strain 972, OD600, 24 h, no modulator (AID 1090);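 note: basal condition with compound alone and no growth modifier present; test concentration not given here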; conditions: S. pombe 972 growth, higher = more signal, called active from +8 up or from −8 down
[4] = S. cerevisiae growth modulation with rapamycin, primary screen, strain BY4716, OD600, 96 h (AID 1091); conditions: higher = more signal, called active from +8 up or from −8 down; note: test concentration not given here
[5] = molecular target: Torsin-1A-interacting protein 2 (Homo sapiens) (UniProt Q8NFQ8); experiment: LULL1 binders on small-molecule microarray, primary screen, cell lysate, human LULL1 lysate, 635/667 nm fluorescence (AID 1092); conditions: hLULL1 lysate binding, 635 nm fluorescence, higher = more signal;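 note: probe is lysate of COS7 cells overexpressing human LULL1; score merges per-feature 667 nm fluorescence with signal-to-noise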
Sequence of Torsin-1A-interacting protein 2 (Homo sapiens) (Q8NFQ8 whole entry, looked up): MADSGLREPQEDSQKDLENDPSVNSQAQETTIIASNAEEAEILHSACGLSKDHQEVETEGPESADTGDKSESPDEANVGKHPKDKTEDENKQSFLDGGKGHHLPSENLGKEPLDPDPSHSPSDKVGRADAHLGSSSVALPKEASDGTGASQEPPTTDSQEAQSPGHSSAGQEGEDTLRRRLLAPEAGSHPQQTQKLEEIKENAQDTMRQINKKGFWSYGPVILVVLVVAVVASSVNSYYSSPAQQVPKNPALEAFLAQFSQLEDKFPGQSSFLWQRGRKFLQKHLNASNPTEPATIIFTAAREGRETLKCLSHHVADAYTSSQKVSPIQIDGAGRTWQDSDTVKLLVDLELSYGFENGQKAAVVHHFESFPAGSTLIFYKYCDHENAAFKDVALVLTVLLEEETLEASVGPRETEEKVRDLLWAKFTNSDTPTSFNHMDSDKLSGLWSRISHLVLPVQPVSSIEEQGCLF

[6] = E. coli growth modulation, two-sided OD650, primary screen, E. coli filamentation project, strain DRC41, 24 h (AID 1093); conditions: OD650, 24 h, higher = more signal, called active from +8 up or from −8 down;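 note: MC1000 strain lacking acrAB efflux and sulA so SOS filamentation is blocked; test concentration not given here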
[7] = small-molecule microarray binders of probe aLefty2, primary screen, biochemical, biotinylated probe, 635/667 nm fluorescence (AID 1094); conditions: higher = more signal;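 note: score merges spot fluorescence near 667 nm with spot signal-to-noise ratio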
[8] = tested on: Noggin (protein binding on small-molecule microarray); experiment: Noggin binders on small-molecule microarray, primary screen, biochemical, 635/667 nm fluorescence (AID 1095); conditions: 635 nm fluorescence, higher = more signal;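 note: score merges 667 nm feature fluorescence with signal to noise over triplicate slides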
[9] = molecular target: Neurogenic locus notch homolog protein 3 (Homo sapiens) (UniProt Q9UM47); experiment: NOTCH3 binders on small-molecule microarray, primary screen, biochemical, 635/667 nm fluorescence (AID 1096); conditions: NOTCH3 binding, 635 nm fluorescence, higher = more signal
Sequence of Neurogenic locus notch homolog protein 3 (Homo sapiens) (Q9UM47 whole entry, looked up): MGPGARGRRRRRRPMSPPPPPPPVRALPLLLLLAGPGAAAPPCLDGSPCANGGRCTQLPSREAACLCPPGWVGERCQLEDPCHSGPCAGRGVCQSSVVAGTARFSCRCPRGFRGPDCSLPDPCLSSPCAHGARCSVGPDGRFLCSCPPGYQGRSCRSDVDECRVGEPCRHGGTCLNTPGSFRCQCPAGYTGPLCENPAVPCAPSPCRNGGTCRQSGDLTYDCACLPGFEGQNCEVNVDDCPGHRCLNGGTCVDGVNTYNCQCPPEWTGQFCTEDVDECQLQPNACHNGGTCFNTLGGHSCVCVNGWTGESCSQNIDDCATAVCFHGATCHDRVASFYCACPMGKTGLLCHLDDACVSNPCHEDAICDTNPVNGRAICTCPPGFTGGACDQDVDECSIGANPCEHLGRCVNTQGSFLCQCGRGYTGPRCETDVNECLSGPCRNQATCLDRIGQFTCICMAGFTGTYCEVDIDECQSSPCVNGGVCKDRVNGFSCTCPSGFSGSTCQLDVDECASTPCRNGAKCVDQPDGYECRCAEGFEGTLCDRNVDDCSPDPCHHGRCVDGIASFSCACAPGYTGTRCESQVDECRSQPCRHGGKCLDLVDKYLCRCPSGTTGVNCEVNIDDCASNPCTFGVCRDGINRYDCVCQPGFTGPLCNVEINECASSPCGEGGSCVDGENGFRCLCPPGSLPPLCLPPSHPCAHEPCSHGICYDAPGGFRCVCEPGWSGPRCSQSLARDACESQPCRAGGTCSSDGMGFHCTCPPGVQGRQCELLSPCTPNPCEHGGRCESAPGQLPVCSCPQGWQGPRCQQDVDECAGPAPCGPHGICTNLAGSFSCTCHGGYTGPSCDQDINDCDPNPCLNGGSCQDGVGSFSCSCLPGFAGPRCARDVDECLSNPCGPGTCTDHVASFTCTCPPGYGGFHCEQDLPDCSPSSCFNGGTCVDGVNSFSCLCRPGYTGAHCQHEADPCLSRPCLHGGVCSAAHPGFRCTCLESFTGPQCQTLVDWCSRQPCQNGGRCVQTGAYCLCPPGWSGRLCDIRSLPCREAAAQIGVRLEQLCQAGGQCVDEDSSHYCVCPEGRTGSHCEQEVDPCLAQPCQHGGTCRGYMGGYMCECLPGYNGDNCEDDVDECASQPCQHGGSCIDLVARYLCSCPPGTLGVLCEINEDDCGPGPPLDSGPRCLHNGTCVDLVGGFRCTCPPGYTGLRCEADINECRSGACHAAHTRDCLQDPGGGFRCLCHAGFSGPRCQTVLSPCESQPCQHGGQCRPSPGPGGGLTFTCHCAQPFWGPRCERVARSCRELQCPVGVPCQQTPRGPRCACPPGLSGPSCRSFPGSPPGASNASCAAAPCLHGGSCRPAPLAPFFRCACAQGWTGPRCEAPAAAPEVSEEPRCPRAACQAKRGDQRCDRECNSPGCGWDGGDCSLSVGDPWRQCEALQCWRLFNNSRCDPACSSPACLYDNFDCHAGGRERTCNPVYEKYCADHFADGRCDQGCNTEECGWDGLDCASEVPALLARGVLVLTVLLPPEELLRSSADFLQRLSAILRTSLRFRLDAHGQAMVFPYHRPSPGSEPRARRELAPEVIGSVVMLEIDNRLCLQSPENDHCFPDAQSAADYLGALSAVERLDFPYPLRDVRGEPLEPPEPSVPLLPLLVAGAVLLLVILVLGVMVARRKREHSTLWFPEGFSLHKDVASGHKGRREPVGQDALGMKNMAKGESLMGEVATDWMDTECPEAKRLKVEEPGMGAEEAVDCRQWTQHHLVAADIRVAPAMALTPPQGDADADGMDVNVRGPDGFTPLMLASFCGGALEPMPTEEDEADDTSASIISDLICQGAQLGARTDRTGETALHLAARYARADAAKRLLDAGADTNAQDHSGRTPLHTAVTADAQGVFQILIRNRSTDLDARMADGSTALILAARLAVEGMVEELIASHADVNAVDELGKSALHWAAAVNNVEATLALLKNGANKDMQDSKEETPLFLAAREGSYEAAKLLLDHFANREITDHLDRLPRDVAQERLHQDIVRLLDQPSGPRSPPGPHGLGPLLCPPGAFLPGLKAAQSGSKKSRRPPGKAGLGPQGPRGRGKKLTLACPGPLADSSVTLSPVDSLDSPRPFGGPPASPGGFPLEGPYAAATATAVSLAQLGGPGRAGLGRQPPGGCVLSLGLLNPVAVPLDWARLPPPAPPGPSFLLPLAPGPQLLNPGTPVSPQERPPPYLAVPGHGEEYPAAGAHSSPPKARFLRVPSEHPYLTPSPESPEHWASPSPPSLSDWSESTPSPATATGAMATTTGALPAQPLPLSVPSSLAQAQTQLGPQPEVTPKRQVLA

[10] = small-molecule microarray binders of probe aEGFR, primary screen, biochemical, biotinylated probe, 635/667 nm fluorescence (AID 1097); conditions: higher = more signal;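 note: probe is a biotinylated anti-EGFR antibody binding compounds printed on slides; score combines fluorescence near 667 nm and signal to noise of each spot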
[11] = tested on: Plasmodium falciparum Sir2 (PF13_0152, Sir2A); experiment: pfSir2 binders on small-molecule microarrays, primary screen, biochemical, small-molecule microarray, 635 nm fluorescence (AID 1098); conditions: small-molecule microarray binding, fluorescence 635 nm; higher = more signal;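 note: score merges spot fluorescence intensity with its signal-to-noise ratio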
[12] = small-molecule microarray binders of probe aDKK1, primary screen, biochemical, biotinylated probe, 635/667 nm fluorescence (AID 1099); conditions: higher = more signal;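 note: score merges 667nm spot fluorescence with signal to noise across triplicate slides; reference of the scale not given here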
[13] = small-molecule microarray binders of probe aCHRDL2, primary screen, biochemical, biotinylated probe, 635/667 nm fluorescence (AID 1100); conditions: higher = more signal
[14] = splicing luciferase reporter signal modulators, primary screen, spliceosome inhibition project, cell-based, HEK293, splice +/- reporter (AID 1101); conditions: luminescence, 24 h, higher = more signal, called active from +8 up or from −8 down;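 note: HEK293 cells carrying a splicing-competent luciferase reporter gene; test concentration not given here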
[15] = molecular target: Fibroblast growth factor 10 (Homo sapiens) (UniProt O15520); experiment: FGF10 binders on small-molecule microarrays, primary screen, biochemical, small-molecule microarray, 635 nm fluorescence (AID 1102); conditions: FGF10 binding, fluorescence 635 nm, higher = more signal
Sequence of Fibroblast growth factor 10 (Homo sapiens) (O15520 whole entry, looked up): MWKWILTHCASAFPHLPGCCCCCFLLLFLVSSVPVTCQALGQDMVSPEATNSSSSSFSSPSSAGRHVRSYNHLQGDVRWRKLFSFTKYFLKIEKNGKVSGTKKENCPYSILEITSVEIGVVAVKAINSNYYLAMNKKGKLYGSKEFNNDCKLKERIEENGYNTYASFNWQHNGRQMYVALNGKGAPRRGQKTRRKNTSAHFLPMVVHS

[16] = tested on: glycogen synthase kinase-3 (GSK3A per assay name; protocol says GSK3B); experiment: GSK3 binders on small-molecule microarrays, primary screen, biochemical, small-molecule microarray, 635 nm fluorescence, GSK3A (AID 1103); conditions: small-molecule microarray binding, fluorescence 635 nm; higher = more signal; note: the record names both GSK3A and GSK3B
[17] = molecular target: Epidermal growth factor receptor (Homo sapiens) (UniProt P00533); experiment: EGFR binders on small-molecule microarrays, primary screen, biochemical, small-molecule microarray, 635 nm fluorescence (AID 1104); conditions: EGFR binding, higher = more signal;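 note: score merges 667 nm emission intensity with spot signal to noise over triplicate slides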
Sequence of Epidermal growth factor receptor (Homo sapiens) (P00533 whole entry, looked up): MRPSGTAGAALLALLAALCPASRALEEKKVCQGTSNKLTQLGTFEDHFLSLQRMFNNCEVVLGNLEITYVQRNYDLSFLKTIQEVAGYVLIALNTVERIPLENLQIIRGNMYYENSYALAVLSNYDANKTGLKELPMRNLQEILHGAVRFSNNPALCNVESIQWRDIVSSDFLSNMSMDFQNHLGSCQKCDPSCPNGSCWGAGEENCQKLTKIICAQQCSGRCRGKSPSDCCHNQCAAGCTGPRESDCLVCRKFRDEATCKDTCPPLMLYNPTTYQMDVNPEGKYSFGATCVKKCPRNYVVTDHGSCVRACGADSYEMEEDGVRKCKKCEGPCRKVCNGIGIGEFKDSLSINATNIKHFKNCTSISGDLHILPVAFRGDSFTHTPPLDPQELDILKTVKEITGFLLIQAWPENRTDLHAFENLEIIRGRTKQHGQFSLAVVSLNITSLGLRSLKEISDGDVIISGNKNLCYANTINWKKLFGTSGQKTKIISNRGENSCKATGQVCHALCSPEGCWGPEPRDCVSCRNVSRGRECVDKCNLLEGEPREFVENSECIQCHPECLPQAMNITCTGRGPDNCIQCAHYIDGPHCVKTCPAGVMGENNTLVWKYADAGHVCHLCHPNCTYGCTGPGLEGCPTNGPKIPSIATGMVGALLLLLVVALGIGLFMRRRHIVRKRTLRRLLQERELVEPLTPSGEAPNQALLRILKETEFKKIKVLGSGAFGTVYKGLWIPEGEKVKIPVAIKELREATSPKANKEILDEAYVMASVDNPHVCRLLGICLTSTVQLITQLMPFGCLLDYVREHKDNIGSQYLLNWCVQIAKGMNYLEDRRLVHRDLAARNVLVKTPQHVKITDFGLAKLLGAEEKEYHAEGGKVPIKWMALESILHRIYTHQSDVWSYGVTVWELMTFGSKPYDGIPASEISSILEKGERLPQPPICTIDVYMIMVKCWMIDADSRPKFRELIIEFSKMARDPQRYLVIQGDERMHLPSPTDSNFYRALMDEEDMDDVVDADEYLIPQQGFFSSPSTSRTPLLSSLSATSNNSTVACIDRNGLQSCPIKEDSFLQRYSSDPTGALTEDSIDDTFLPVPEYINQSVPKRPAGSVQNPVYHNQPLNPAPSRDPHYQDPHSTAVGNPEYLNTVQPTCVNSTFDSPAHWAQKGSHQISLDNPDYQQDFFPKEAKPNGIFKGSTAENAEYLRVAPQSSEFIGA

[18] = molecular target: Follistatin-related protein 3 (Homo sapiens) (UniProt O95633); experiment: FSTL3 binders on small-molecule microarrays, primary screen, biochemical, small-molecule microarray, 635 nm fluorescence (AID 1105); conditions: FSTL3 binding, higher = more signal;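 note: score merges emission near 667 nm and signal to noise per printed spot across three slides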
Sequence of Follistatin-related protein 3 (Homo sapiens) (O95633 whole entry, looked up): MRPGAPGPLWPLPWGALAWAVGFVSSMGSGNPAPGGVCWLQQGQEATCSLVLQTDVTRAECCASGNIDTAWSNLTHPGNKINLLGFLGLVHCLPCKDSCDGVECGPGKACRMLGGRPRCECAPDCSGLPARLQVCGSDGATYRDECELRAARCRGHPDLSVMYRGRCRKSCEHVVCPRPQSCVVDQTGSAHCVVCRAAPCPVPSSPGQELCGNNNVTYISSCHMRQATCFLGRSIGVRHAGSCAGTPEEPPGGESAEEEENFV

[19] = molecular target: Dickkopf-related protein 1 (Homo sapiens) (UniProt O94907); experiment: DKK1 binders on small-molecule microarrays, primary screen, biochemical, small-molecule microarray, 635 nm fluorescence scan (AID 1106); conditions: DKK1 binding, higher = more signal;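 note: score merges emission near 667 nm with signal to noise over three replicate slides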
Sequence of Dickkopf-related protein 1 (Homo sapiens) (O94907 whole entry, looked up): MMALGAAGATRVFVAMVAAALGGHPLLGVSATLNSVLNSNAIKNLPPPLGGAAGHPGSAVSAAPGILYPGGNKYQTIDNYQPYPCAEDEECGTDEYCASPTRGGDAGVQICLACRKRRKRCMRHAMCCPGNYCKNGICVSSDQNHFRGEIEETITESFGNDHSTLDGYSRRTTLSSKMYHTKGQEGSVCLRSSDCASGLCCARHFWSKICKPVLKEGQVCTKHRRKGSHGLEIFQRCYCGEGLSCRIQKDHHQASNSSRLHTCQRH

[20] = tested on: Inhibin beta A chain (activin A); experiment: INHBA (activin A) binders on microarrays, primary screen, biochemical, small-molecule microarray, 635 nm fluorescence scan (AID 1107); conditions: small-molecule microarray binding, higher = more signal;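 note: mouse activin A protein probed at 4.33 µg/mL on printed slides; score merges bound-protein fluorescence near 667 nm with spot signal-to-noise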

Structure (SMILES) | composite z-score [1] | z-score [2] | z-score [3] | z-score [4] | composite z-score [5] | z-score [6] | composite z-score [7] | composite z-score [8] | composite z-score [9] | composite z-score [10] | composite z-score [11] | composite z-score [12] | composite z-score [13] | z-score [14] | composite z-score [15] | composite z-score [16] | composite z-score [17] | composite z-score [18] | composite z-score [19] | composite z-score [20]
O=C(NCC(O)CO)[C@@]1(CCS(=O)(=O)c2ccccc2)COC(c2ccc(OCCCO)cc2)=N1 (stereo not given in full) | 0.797 | 0.257 (inactive) | -0.197 (inactive) | 0.648 (inactive) | 3.86 | 0.671 (inactive) | 0.362 | 0.481 | 0.79 | 0.473 | 1.13 | 1.07 | 1.16 | 0.475 (inactive) | 0.655 | -0.454 | -0.375 | -0.199 | -0.522 | 0.877
COCCOC(=O)N1C(=O)[C@@]2(c3cc(C#CCNC(N)=O)ccc31)[C@H](c1ccc(O)cc1)N1[C@H](c3ccccc3)[C@H](c3ccccc3)OC(=O)[C@H]1[C@@H]2C(=O)N1CCN(c2ncccn2)CC1 | 1.42 | 1.74 (inactive) | 1.94 (inactive) | 4.35 (inactive) | 3 | -0.561 (inactive) | 0.24 | 0.96 | 1.15 | 0.187 | 1.55 | 0.607 | 0.762 | 0.41 (inactive) | 0.811 | 0.907 | 0.279 | 0.751 | 0.0805 | 0.311
C=C(C)C1CCC(C(O)C2C=CC3C(=O)N(C)C(=O)C3N2Nc2cc(OC)c(OC)c(OC)c2)CC1 (stereo not given) | 1.51 | 0.367 (inactive) | 0.458 (inactive) | 0.0769 (inactive) | 3.28 | -1.37 (inactive) | 0.0361 | 0.205 | 1.02 | 0.0763 | 0.506 | 0.005 | 0.422 | 0.719 (inactive) | 0.755 | 1.17 | 0.885 | 1.15 | 0.519 | 1.11
C=CC1c2cc(O)c(OC)cc2CCN1Cc1ccc([N+](=O)[O-])o1 (stereo not given) | -0.047 | 0.994 (inactive) | -0.61 (inactive) | 0.757 (inactive) | 2.77 | 0.694 (inactive) | 0.0761 | -0.273 | 0.606 | 0.0779 | 1.19 | 0.819 | 0.826 | -0.109 (inactive) | 0.367 | -0.128 | -0.841 | -0.15 | -0.641 | 0.87
COCC1=C2[C@@H](CCc3ccccc3)OB(O)C[C@@H]2[C@@H]2C(=O)N(C)C(=O)[C@@H]2C1 | -0.0522 | -0.31 (inactive) | -1.56 (inactive) | -0.53 (inactive) | 0.332 | -0.817 (inactive) | -0.0141 | 0.0638 | 0.183 | -0.131 | -0.069 | -0.333 | -0.57 | 0.348 (inactive) | 0.711 | -0.0422 | 0.3 | 0.146 | 0.216 | 0.808
CC(C)c1ccc(NN2C(C(O)Cc3ccccc3)C=CC3C(=O)N(c4ccccc4)C(=O)C32)cc1 (stereo not given) | 1.48 | -0.619 (inactive) | -0.699 (inactive) | 0.844 (inactive) | 3.51 | -1.36 (inactive) | 0.388 | 0.294 | 1.07 | 0.205 | 0.587 | 0.655 | 0.811 | -0.469 (inactive) | 0.932 | 1.04 | 0.399 | 1.26 | 0.241 | -0.323
CC(C)C(CO)N1C(=O)[C@@H]2[C@H]3C(=O)OCC=C[C@H]3OC23C=CCN(C(C)(C)C)C(=O)[C@@H]13 (stereo not given in full) | -0.0274 | 0.027 (inactive) | 0.0191 (inactive) | 0.754 (inactive) | -0.963 | -0.7 (inactive) | -0.168 | -0.122 | -0.0022 | -0.144 | 1.45 | -0.293 | -0.348 | 0.454 (inactive) | -1.07 | -1.57 | -0.257 | -0.21 | -0.181 | 0.83
COc1cc2c(cc1O)C(c1ccc(CN3CCCC3)cc1)N(C)CC2 (stereo not given) | -1.16 | 0.526 (inactive) | -0.262 (inactive) | 0.539 (inactive) | 0.54 | 0.774 (inactive) | -0.316 | -0.814 | -0.579 | -0.191 | 0.232 | -0.0829 | -0.275 | -0.00442 (inactive) | 0.167 | -1.27 | -0.419 | -0.567 | -0.622 | -0.172
CCOC(=O)C1=C[C@@H](C(C)(C)C)N(S(=O)(=O)c2ccc(C)cc2)[C@H]1c1ccc(C)cc1 | 1.54 | -0.582 (inactive) | 0.0598 (inactive) | 0.632 (inactive) | 3.25 | -1.38 (inactive) | 0.273 | 0.552 | 1.02 | 0.157 | 0.772 | 0.46 | 0.517 | -0.598 (inactive) | 1.3 | 0.995 | 0.78 | 1.26 | 0.541 | 0.516
C=CCC(OC(C)=O)[C@@H]1[C@@H](N(Cc2cccc3ccccc23)C(=O)c2ccc(-c3ccccc3)cc2)c2cc(OCCCO)ccc2N1C(=O)c1ccc(-c2ccccc2)cc1 (stereo not given in full) | -0.0425 | -1.05 (inactive) | -0.0057 (inactive) | -0.415 (inactive) | 0.549 | -1.02 (inactive) | -0.0179 | -0.63 | -0.234 | -0.106 | 0.122 | 0.508 | 0.75 | -0.698 (inactive) | -0.221 | -0.0259 | -0.151 | 0.143 | -0.242 | 0.967
